Bioassay records from PubChem BioAssay.
GLP-1R inv ag: inverse agonists of human GLP-1 receptor; P43220; HEK293 GLP-1R CRE-luciferase, luminescence, 24 h; GLP-1R form is constitutively active; Potency, µM (doses to about 38.3 µM), for inactives: at the top dose activity change, negative = inhibition, most hits filed as inhibitors; hit rate 1.6% among 410,000; further: on the % scale 0 is the no-effect control and ±100 the full control effect; nearly all actives have a fitted effect of over 55% in size
Target sequence (P43220 whole entry, looked up): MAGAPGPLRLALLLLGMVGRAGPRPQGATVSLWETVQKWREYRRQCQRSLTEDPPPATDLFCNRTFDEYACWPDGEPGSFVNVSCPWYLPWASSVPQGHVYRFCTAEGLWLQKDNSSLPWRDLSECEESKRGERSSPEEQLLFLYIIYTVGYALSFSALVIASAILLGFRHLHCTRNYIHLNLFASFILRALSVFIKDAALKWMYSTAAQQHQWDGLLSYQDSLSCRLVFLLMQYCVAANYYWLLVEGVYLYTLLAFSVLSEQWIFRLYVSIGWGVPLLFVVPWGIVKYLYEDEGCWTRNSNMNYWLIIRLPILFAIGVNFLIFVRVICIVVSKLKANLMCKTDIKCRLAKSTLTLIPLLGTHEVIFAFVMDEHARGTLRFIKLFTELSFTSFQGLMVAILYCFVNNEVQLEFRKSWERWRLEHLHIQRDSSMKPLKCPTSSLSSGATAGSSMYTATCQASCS
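qHTS in 1536-well format: reporter HEK293 cells expressing constitutive GLP-1R activity in DMEM + 10% Nu serum, 24 hr with compounds at 37 deg C, luminescence read after 12 min with detection reagent.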
TGFb SMAD3 inh: inhibitors of TGF-b signaling; Potency, µM (series often up to 46.1 µM), without a hit: top-dose activity, negative = inhibition, usual class: inhibitors; AID 588855; HepG2 CAGA-GFP TGF-b/SMAD3 reporter, GFP fluorescence, 18 h; TGF-beta stimulated, 500 pg/mL final; hit rate 1.2% among 410,000; further: on the % scale 0 is the no-effect control and ±100 the full control effect; nearly all actives have a fitted effect of over 65% in size
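Smad-responsive CAGA-GFP expression was quantified in HEPG2 cells exposed to compounds and 500 pg/mL final TGF-beta for 18 h at 37 degrees C; unstimulated wells defined full inhibition.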
HepG2 tox: kills HepG2 cells in TGF-b inhibitor counter-screen. HepG2 CAGA-GFP viability, ATP luminescence, 18 h. Potency, µM (series often up to 46.1 µM), for inactives: at the highest dose activity change, negative = cytotoxicity, hits mostly cytotoxic. hit rate 0.76% among 410,000. AID 588856
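HepG2 CAGA-GFP cells (1000/well, DMEM with 1% FBS) received compound, then TGF-beta at 500 pg/mL final, and were incubated 18 hours at 37 degrees C. Viability was read by CellTiter-Glo luminescence. Media-only wells were set as complete cell-killing and DMSO as no toxicity.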
ATXN viability: viability counter-screen for ATXN expression inhibitors; AID 651635; S2 cells (HEK-293 line with an ATXN2-luciferase reporter) viability, CellTiter-Fluor protease fluorescence, 24 h; hit rate 0.49% among 400,000; Potency, µM (series often up to 56.7 µM), usual class: cytotoxic; further: nearly all actives have a fitted effect of over 40% in size
ATXN2 expr inh: ATXN2 expression inhibition; HEK-293 ATXN2-luciferase reporter, luminescence, 24 h; Potency, µM (series often up to 57 µM), for the others: at the top dose activity change, negative = inhibition, most hits filed as inhibitors; hit rate 0.72% among 360,000; AID 1745845; further: on the % scale 0 is the no-effect control and ±100 the full control effect; nearly all actives have a fitted effect of over 55% in size
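ATXN2-luciferase reporter cells (luciferase flanked by upstream and downstream ATXN2 gene portions) were treated 24 h at 37 °C with compounds at up to 57 uM. SteadyGlo luminescence gave expression; GF-AFC fluorescence gave viability.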
GLP1R ag: activates the human GLP-1 receptor. P43220. HEK293 GLP-1R CRE-luciferase, luminescence, 4-6 h; cells express a hypersensitive GLP-1R form. Potency, µM (series often up to 45.6 µM), for inactives: top-dose activation, hits mostly activators. hit rate 0.007% among 380,000; further: % of control where 0% means no effect
The depositor's hits bear a star; i = inactive; ? = inconclusive; . = not tested or not shown; ! = not confirmed by another sample; [ ] = another dose, or the depositor's remark. An excerpt weighted towards active compounds, which were near 3.7% of everything screened. The call rests on the fitted dose curve; in most records, active means well fitted curve in the direction sought with a large enough effect; inconclusive means small, poorly fitted or top-dose-only effect, or another doubt; inactive means no such curve, though single readings can be large; an effect the other way counts as inactive or inconclusive. Potency means the concentration at half of the fitted maximal effect.

SMILES | GLP-1R inv ag | TGFb SMAD3 inh | HepG2 tox | ATXN viability | ATXN2 expr inh | GLP1R ag
Oc1cccc(Nc2ncnc3sc4c(c23)CCCC4)c1 | 12% | ? | -14% | i | -3% | 10%
C/C(=N\NC(N)=S)C12CC3CC(CC(C3)C1)C2 | -22% | 11µM* | -7% | 16µM* | ? | -1%
CC(C)c1ccc2c(c1)C(N1CCNCC1)Cc1ccc(F)cc1S2 (configuration not stated) | ? | 18µM* | -91% | ? | ? | 10%
COC(=O)C1=C(c2cc3ccccc3s2)C[C@@H]2CC[C@H]1N2C(=O)NCc1ccc(C(F)(F)F)cc1 | 4µM* | ? | -2% | ? | ? | -5%
CN1CCCC(C(O)(c2ccccc2)c2ccccc2)C1 (configuration not stated) | ? | -3% | 4% | i | . | -3%
Fc1ccc(CCNCc2ccc(Cl)c(Cl)c2)cc1 | ? | ? | 13µM* | ? | ? | -9%
COC(=O)C1=C(c2cc3ccccc3o2)C[C@@H]2CC[C@H]1N2C(=O)NCc1cccc2ccccc12 | ? | -17% | -17% | i | -4% | -2%
CC(=O)OC1CC(OC2C(O)CC(OC3C(O)CC(OC4CCC5(C)C(CCC6C5CCC5(C)C(C7=CC(=O)OC7)C(O)CC65O)C4)OC3C)OC2C)OC(C)C1OC1OC(CO)C(O)C(O)C1O (configuration not stated) | -82% | 2µM* | -67% | i | -80% | -33%
COc1cc(OC)c(OC)cc1CNC(C)C(O)c1ccccc1 (configuration not stated) | 1% | -1% | -32% | i | -4% | 4%
Cc1ccc(-c2nc3c(=O)n(C)c(=O)nc-3n(C)n2)cc1 | . | 0.79µM* | 1µM* | . | . | .
CCOC(=O)[C@]12Cc3cc(Cl)ccc3[C@H]1N(C)C(=O)c1ccccc12 | 21% | . | . | i | 2% | -10%
CN(C)C1(c2nnnn2CCOC(=O)Nc2ccc(Cl)cc2)CCCCC1 | 7.1µM* | 3% | 5% | i | -6% | 2%
O=C(CBr)Nc1ccc(Cl)cc1C(=O)c1ccccc1F | . | . | . | i | -7% | .
CN1[C@@H]2CC[C@H]1CC(OC1c3ccccc3CCc3ccccc31)C2 (some centres not stated) | 2µM* | 52% | -32% | i | -5% | -1%
CC(Cc1ccccc1)NCCC(=O)NC(C)Cc1ccccc1 (configuration not stated) | ? | -25% | -38% | i | . | -6%
C=CCn1c(O)c(C(C)=NCc2cccnc2)c(=O)[nH]c1=O | 24% | -1% | -4% | i | 7% | 4%
COC(=O)C1=C(c2ccccc2OCc2ccccc2)C[C@@H]2CC[C@H]1N2C(=O)NCCc1ccc(F)cc1 | 22µM* | ? | -3% | ? | ? | -2%
CCOC(=O)[C@]12Cc3cc(OC)ccc3[C@H]1N(C)C(=O)c1ccccc12 | 20% | . | . | i | 16% | -3%
Cc1c(CCNS(=O)(=O)c2ccccc2)sc2nc(-c3ccc(Cl)cc3)nn12 | ? | 13µM* | -20% | . | . | .
Oc1cc[c]([Hg][Cl])cc1 | . | . | . | 3.2µM* | . | -7%
CCOC(=O)[C@]12Cc3cc(Cl)ccc3[C@H]1N(C1CCCCC1)C(=O)c1ccccc12 | 4.5µM* | . | . | 3.5µM* | 3.2µM* | -26%
O=C(O)CNC1c2ccccc2CSc2ccccc21 (configuration not stated) | 0% | 10% | 27% | i | 1% | 2%
COc1ccc(-c2cc(C(=O)N3CCN(c4ccccc4OC)CC3)c3cc(C(C)C)ccc3n2)cc1 | 8.9µM* | -3% | -10% | ? | ? | .
O=[N+]([O-])c1ccc(N2CCOCC2)c2cccnc12 | 107% | -14% | -1% | . | . | -11%
c1ccc(CCCN2CCN(CCOC(c3ccccc3)c3ccccc3)CC2)cc1 | ? | ? | 11µM* | ? | 27µM*! | 3%
SMILES | GLP-1R inv ag | TGFb SMAD3 inh | HepG2 tox | ATXN viability | ATXN2 expr inh | GLP1R ag
O=[N+]([O-])c1ccc(CNCCc2ccccc2)cc1 | 4% | -11% | -16% | i | . | -2%
Cc1cnc(SCc2ccccn2)nc1C1CCCN(C(=O)c2cccc(-c3cccc(F)c3)c2)C1 (configuration not stated) | . | . | . | 32µM* | . | .
Cc1cc(SCc2sc(-c3ccc(C(F)(F)F)c(F)c3)nc2C)ccc1OCC(=O)O | . | . | . | . | 15% | .
Cc1ccc([C@H]2N[C@]3(CCCN(Cc4ccc(C(F)(F)F)cc4)C3=O)[C@H]3C(=O)N(Cc4ccccc4)C(=O)[C@@H]23)cc1 | ? | -7% | 2% | i | -8% | -2%
COC(=O)C1=C(c2ccccc2OCc2ccccc2)C[C@@H]2CC[C@H]1N2C(=O)NCc1ccccc1 | ? | ? | -3% | ? | ? | -3%
C[C@]12CCC(=O)C=C1CC[C@H]1C2CC[C@@]2(C)[C@@H]1CC[C@]2(C)O (some centres not stated) | . | . | . | . | . | 10%
NS(=O)(=O)c1ccc(-c2ccc(C=C3C(=O)NC(=O)NC3=O)o2)cc1 | 8% | 3% | -19% | i | -2% | 17%
O=[N+]([O-])c1ccc(Sc2nc3ccccc3o2)c([N+](=O)[O-])c1 | -16% | ? | 13µM* | . | ? | -15%
CN1C2CCC(C)(C)C1CC(OC(=O)C(O)(c1cccs1)c1cccs1)C2 (configuration not stated) | . | . | . | i | 1% | .
O=C(Cn1c(=O)oc2cc(S(=O)(=O)NCc3ccccc3)ccc21)NCc1ccccc1Cl | -26% | ? | -64% | . | . | .
COC(=O)C1=C(c2ccc(F)cc2OCc2ccccc2)C[C@@H]2CC[C@H]1N2C(=O)NC1CCN(Cc2ccccc2)CC1 | -9% | ? | -32% | 14µM* | ? | 0%
CCCCCCCCCC[N+](C)(C)CCCCCCCCCC | . | . | . | . | . | -6%
Cc1cccc(Cn2c(=O)n(Cc3ccc(C(=O)NC4CCN(Cc5ccccc5)CC4)cc3)c(=O)c3ccccc32)c1 | 3% | ? | -15% | i | -2% | 1%
CN(C)C(=S)SSC(=S)N(C)C | ? | -92% | 0.1µM* | 22µM* | ? | -1%
COC(=O)C1=C(c2ccc(OCc3ccccc3)cc2)C[C@@H]2CC[C@H]1N2C(=O)NCc1ccccc1OC | 13µM* | ? | -52% | ? | -28% | 5%
Clc1ccc(C(Cn2ccnc2)OCc2csc3c(Cl)cccc23)c(Cl)c1 (configuration not stated) | ? | ? | -99% | . | 22µM* | 8%
COC(=O)C1=C(c2cc3ccccc3o2)C[C@@H]2CC[C@H]1N2C(=O)NCc1ccc(F)cc1 | 11µM* | ? | -23% | ? | -11% | 3%
O=C1C(I)=CC(=C(c2cc(I)c(O)c(I)c2)c2ccccc2C(=O)O)C=C1I | . | . | . | ? | 9% | -1%
Cc1sc(NC(=O)Cn2c(=O)oc3ccccc32)nc1-c1ccc(Cl)cc1 | 13% | ? | -53% | i | ? | -19%
CCCCCCCCCCCC[N+](C)(C)CCOc1ccccc1 | . | . | . | ? | 32µM* | 0%
